# Results published in PubChem BioAssay AID602449 (Sanford-Burnham Center for Chemical Genomics, 2012).
# Among all 360,000 compounds or so, about 5,000 (1.4%) were called active.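 Rule for the calls: active = inhibition of 50% or more, scaled per plate between neutral and stimulator controls; inactive = the rest.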 This excerpt belongs to a sample that is enriched for actives.
# Assay: mitochondrial permeability transition pore inhibitors, primary screen, biochemical, isolated mouse mitochondria, absorbance (AID 602449);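 note: 0% = DMSO wells given calcium and 100% = 1 mM EGTA wells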
# Settings: Ca2+ swelling absorbance, 30 min, at 10 µM, active compounds read high
row,SMILES,inhibition
1,COc1ccc(NC(=O)c2sc(=O)n(Cc3ccc(S(=O)(=O)N(C)C)cc3)c2C)cc1,-1.7% (inactive)
2,COc1ccc(C(=O)NCc2nnc(SCC(=O)Nc3cccc(OC)c3)o2)cc1,-0.9% (inactive)
3,Nc1ncnc2c1ncn2[C@@H]1O[C@H](CNCc2cccn2-c2nccs2)[C@@H](O)[C@H]1O,-2.5% (inactive)
4,Cc1cc(C)nc(NS(=O)(=O)c2ccc(N/C=C\C(=O)c3cccs3)cc2)n1,-0.9% (inactive)
5,COc1ccc(C(=O)CSc2n[nH]c(N)n2)cc1,-1% (inactive)
6,Cc1cccc(C(=O)Nc2ccc(Oc3cnccn3)cc2)c1,0.7% (inactive)
7,Cc1ccccc1CNC(=O)CCC(=O)N1Cc2ccccc2Oc2ncccc21,-0.6% (inactive)
8,Cc1c(NC(=S)NC(=O)CCc2ccccc2)c(=O)n(-c2ccccc2)n1C,0.3% (inactive)
9,CCOC(=O)c1c(NC(=O)CSc2cn(CC)c3ccccc23)sc2c1CCC2,59.8% (active)
10,COc1ccc(C(=O)COC(=O)CN2C(=O)C3CC=CCC3C2=O)c(OC)c1 (centres undefined),-2.3% (inactive)
11,N/C(=N\OC(=O)Nc1ccc(Cl)c(Cl)c1)c1ncc(C(F)(F)F)cc1Cl,88.1% (active)
12,COc1ccc(CN2CCOC2=O)cc1OC,0.9% (inactive)
13,CCOC(=O)Nc1ccc2c(c1)N(C(=O)CCCl)c1ccccc1[S@]2=O,-1.2% (inactive)
14,CCC(C(=O)OC)n1cnc2scc(-c3ccc(C)cc3)c2c1=O (centres undefined),0.8% (inactive)
15,CCOC(=O)C1CCN(C(=O)Cc2c(C(=O)O)[nH]c3ccccc23)CC1,0.3% (inactive)
16,CC(=O)c1cccc(NC(=S)N2CCN(S(C)(=O)=O)CC2)c1,0.1% (inactive)
17,Cc1onc(-c2ccccc2)c1C(=O)N1CCN(S(=O)(=O)c2ccccc2C(F)(F)F)CC1,0.5% (inactive)
18,Cc1[nH]n(-c2cccc(Cl)c2)c(=O)c1-c1ccc(Cl)cc1,102% (active)
19,CC1(C)CC(=O)c2sc(N)nc2C1,83.2% (active)
20,Clc1ncn(CCOc2ccccc2)c1Cl,-3.1% (inactive)
21,CC(NC(=O)COC(=O)c1ccc2ccccc2n1)c1ccccc1 (centres undefined),-0.2% (inactive)
22,COc1cccc(NC(=O)CN(C)C(=O)CSCc2nc3scc(-c4cccs4)c3c(=O)[nH]2)c1,-0.9% (inactive)
23,CCC(C)N(C(=O)Cn1nc(C)c([N+](=O)[O-])c1C)C1CCS(=O)(=O)C1 (centres undefined),0.4% (inactive)
24,COc1ccc(NC(=O)CN(C)C(=O)Cc2coc3cc(C)c(C)cc23)cc1,-0.3% (inactive)

row,SMILES,inhibition
1,CN(CC(=O)Nc1ccc(OC(F)(F)F)cc1)C(=O)C1CCC1,-0.8% (inactive)
2,CC1(C(=O)NNC(=S)NCC2CCCO2)CC1(Cl)Cl (centres undefined),-1.4% (inactive)
3,COc1ccc(N2CC(C(=O)NCCN3C(=O)S/C(=C\c4cccnc4)C3=O)CC2=O)c(OC)c1 (centres undefined),-0.2% (inactive)
4,COC(=O)C1C(=O)NCC1c1ccc(OC)cc1 (centres undefined),1.1% (inactive)
5,COc1cc(OC)c(C(=O)NNC(=O)c2ccccc2-n2cccc2)cc1OC,-0.2% (inactive)
6,Cc1ccc(-c2nc(COC(=O)c3c(C)noc3C)cs2)cc1,88.5% (active)
7,O=C(COc1ccc(S(=O)(=O)N2CCOCC2)cc1Cl)N1CCOCC1,0.5% (inactive)
8,COc1ccccc1C(=O)NC(=S)Nc1ccc(N2CCOCC2)cc1,-1.6% (inactive)
9,COc1cc(NS(=O)(=O)c2ccc(NC(=S)NC(=O)c3ccccc3)cc2)nc(OC)n1,-1.6% (inactive)
10,COc1cccc(-c2cnc3c(NC(C)=O)cc(-c4cc(F)ccc4OC)cn23)c1,-0.3% (inactive)
11,CNS(=O)(=O)c1ccc(C(=O)NCC(=O)NCCc2ccc3c(c2)OCCO3)cc1,-1.7% (inactive)
12,CCC(C)N1C(=O)S/C(=C/c2ccc(Sc3nc4ccccc4[nH]3)o2)C1=O (centres undefined),91.9% (active)
13,COc1ccc(S(=O)(=O)Nc2cccnc2)c(Cl)c1Cl,0.5% (inactive)
14,Cc1cc(NC(=O)Nc2ccc(Cl)cc2)n(-c2ccccc2)n1,70.8% (active)
15,Cc1cc(C(=O)COC(=O)C2CC2)c(C)n1-c1ccc(F)cc1,0.2% (inactive)
16,COc1cc(Br)c(-c2sc(Nc3ccccc3)n[n+]2-c2ccccc2)cc1OC,1.6% (inactive)
17,CN1CCC[C@@H]1CCO[C@](C)(c1ccccc1)c1ccc(Cl)cc1,78% (active)
18,CCOC(=O)c1ccc(NC(=S)N2CCCC2)cc1,-9.2% (inactive)
19,COc1ccc(/C=C2/S/C(=N/N=C3\CC4CCC3(C)C4(C)C)NC2=O)cc1 (centres undefined),-1.3% (inactive)
20,CN1CCN(CCNC(=O)Nc2ccccc2[N+](=O)[O-])CC1,-0.3% (inactive)
21,CCOC(=O)c1ccc(N/C(=N/S(=O)(=O)c2ccccc2)c2ccccc2)cc1,1.7% (inactive)
22,CC(C)CCOc1ccc(C(=O)C[N+]2(C)CCOCC2)cc1,-1.9% (inactive)
23,Cc1c(NC(=S)NCc2ccc(F)cc2)cccc1[N+](=O)[O-],96.5% (active)
24,COc1cccc(NC(=O)CSc2nnc(Cc3ccc(OC)c(OC)c3)o2)c1,-0.5% (inactive)

row,SMILES,inhibition
1,O=C(O)c1cc(S(=O)(=O)N(Cc2ccccc2)c2cccc(C(F)(F)F)c2)ccc1Cl,0.9% (inactive)
2,O=C1c2ccccc2C(Nc2ccc3c(c2)OCCO3)N1Cc1ccco1 (centres undefined),3% (inactive)
3,CC(C)Cc1nnc(NC(=O)CCC(=O)Nc2ccc3cn[nH]c3c2)s1,2% (inactive)
4,O=C(Nc1ccccc1)Nc1nnc(COc2ccccc2F)s1,69.5% (active)
5,CCc1ccc(C(=O)CSc2nnc(C)c(=O)[nH]2)cc1,0.8% (inactive)
6,CCOC(=O)c1sc(NC(=O)CSc2nc(C)cc(C(F)(F)F)n2)c(C#N)c1C,13.1% (inactive)
7,C=CCN(CC=C)S(=O)(=O)c1ccc(C(=O)Nc2nc3c(s2)CCc2ccccc2-3)cc1,-1.2% (inactive)
8,Cc1cc(NC(=O)OC(C)C)ccc1-c1ccc(NC(=O)OC(C)C)cc1C,0.8% (inactive)
9,CCCNC(=O)C1(C)CCN1C(=O)C1(c2ccccc2)CC1 (centres undefined),-0.6% (inactive)
10,CC1(C)C2CCC1(CS(=O)(=O)NCCc1c[nH]c3ccccc13)C(=O)C2 (centres undefined),0.4% (inactive)
11,CC1(C)Cc2c(cnn2-c2cccc(F)c2)C(NC(=O)c2cc[n+]([O-])cc2)C1 (centres undefined),-0.8% (inactive)
12,COc1ccc(NC(=O)C(c2ccncc2)n2c(=O)c(-c3cc4ccccc4[nH]3)nc3ccccc32)cc1 (centres undefined),4.2% (inactive)
13,CCCN(Cc1cc2cccc(C)c2[nH]c1=O)S(C)(=O)=O,-1.3% (inactive)
14,CC1=C(C/C=C(\C)CCCC(C)CCCC(C)CCCC(C)C)C(=O)c2ccccc2C1=O (centres undefined),-2.2% (inactive)
15,CC(=O)N/N=C(\C)c1ccc(Br)cc1Br,-4.6% (inactive)
16,CCc1ccc(C(=O)NNC(=O)C2CCN(c3ncnc4sc(C)c(C)c34)CC2)cc1,-0.3% (inactive)
17,O=C(CN(Cc1ccccc1)C(=O)c1ccc2c(c1)OCCO2)NCc1ccc2c(c1)OCO2,-5.6% (inactive)
18,CCOC(=O)Nc1ccc2c(c1)N(C(=O)CCN1CCN(CCO)CC1)c1ccccc1CC2,0.2% (inactive)
19,CC1=NC2(CCCc3c2no[n+]3[O-])N(O)C1(C)C (centres undefined),0.8% (inactive)
20,O=C1NC(=O)C2C1C(c1ccc([N+](=O)[O-])cc1)=NN2Cc1ccccc1 (centres undefined),0.1% (inactive)
21,Cc1ccc(Nc2c3c(nc4ccccc24)CCC3)cc1,79.8% (active)
22,CC(=O)Nc1ccc(OCC(O)CN2CCN(c3ccccc3Cl)CC2)cc1 (centres undefined),-1.1% (inactive)
23,CC(C)(CCl)C(=O)Nc1ccc(Sc2ccc(F)cc2)cc1,73.1% (active)
24,CN(Cc1c(F)cccc1Cl)S(=O)(=O)c1cccs1,-1.8% (inactive)

row,SMILES,inhibition
1,COc1cc(SC)ccc1C(=O)Nc1nc(C)cs1,0.2% (inactive)
2,CSCc1cc(N(C)C)nc(SCc2ccc(Cl)cc2Cl)n1,1.1% (inactive)
3,CCO/N=C(/C)c1c(O)cc(-c2ccccc2)n(-c2ccccc2)c1=O,8.8% (inactive)
4,c1ccc(-c2cn3c(n2)CCc2ccc4cccnc4c2-3)cc1,-2% (inactive)
5,O=C(Nc1ccc2cn[nH]c2c1)c1ccc(S(=O)(=O)N2CCOCC2)cc1,-4.1% (inactive)
6,CSCCC1NC(=O)N(CC(=O)Nc2cccc(S(=O)(=O)N3CCCCCC3)c2)C1=O (centres undefined),1.2% (inactive)
7,c1ccc(-c2cc3c(NCC4COc5ccccc5O4)ncnc3s2)cc1 (centres undefined),91.4% (active)
8,COC(=O)c1ccc(NC(=O)c2ccccc2NS(=O)(=O)c2ccccc2)cc1,102% (active)
9,O=C(O)Cc1ccc(NC(=O)Nc2cccc3ccccc23)cc1,0.9% (inactive)
10,COc1ccc(-c2onc(C)c2-c2ccc3c(c2)OCCO3)c(O)c1,3.2% (inactive)
11,CCOC(=O)NC(C(F)(F)F)(C(F)(F)F)P(=O)(c1ccccc1)c1ccccc1,-3.1% (inactive)
12,Cc1sc(NC(=O)C2=COCCO2)c(C#N)c1C,-0.9% (inactive)
13,Cc1cc(C=O)c(C)n1-c1ccc(NC2CCCCC2)c([N+](=O)[O-])c1,80.6% (active)
14,COc1ccccc1Oc1ccc(S(=O)(=O)Nc2cccnc2)cc1,82.5% (active)
15,COc1ccc(NS(=O)(=O)c2cc(NC(=O)CC(=O)c3ccc([N+](=O)[O-])cc3)ccc2C)cc1,73% (active)
16,COc1cccc(N(Cc2nnc3n2CCCCC3)C(=O)Nc2ccccc2F)c1,0.7% (inactive)
17,COc1ccc(S(=O)(=O)N(C)CC(=O)N2CCCC2)cc1,-2.1% (inactive)
18,CC(C)Oc1ccc(C(=O)Nc2cc(=O)n(C)c(=O)n2C)cc1,-1.9% (inactive)
19,CCNC(=O)c1sccc1-n1cccc1,-0.7% (inactive)
20,O=[N+]([O-])c1cc(Cl)cc(/C=N/NC(=S)Nc2cc(S(=O)(=O)N3CCOCC3)ccc2Cl)c1O,76.5% (active)
21,CC12CN(NC(=O)c3ccc(Cl)cc3)C3(C#N)CC1CCC23C (centres undefined),8.6% (inactive)
22,Cc1cc(C)c(NC(=O)C[N+](C)(C)CC(O)COc2cccc3ccccc23)c(C)c1 (centres undefined),80.5% (active)
